HCV inh – qHTS Assay for Inhibitors of Hepatitis C Virus (HCV); Huh7.5.1 HCVcc-Cre infection, luciferase reporter, 44 h; Potency, µM (series often up to 41.8 µM), for the others: at the highest dose activity change, negative = inhibition, hits mostly inhibitors; 340,000 tested, 3.4% active
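Infectious HCV cell culture screen: compound-treated cells (1,000/well, pre-plated 4 h) are infected with HCVcc-Cre at roughly 0.5 moi and grown 44 h. Infection is quantified by luciferase signal after 15 min substrate incubation at room temperature.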
AMA1 RON2 block – qHTS for Inhibitors of AMA1-RON; Towards Development of Antimalarial Drug Lead: Primary Screen | Plasmodium falciparum AMA1 (3D7) - RON2 peptide interaction | AlphaScreen AMA1-biotinylated RON2 peptide binding | Potency, µM (series often up to 58.2 µM), for the others: at the top dose activity change, negative = inhibition, actives largely listed as inhibitors | 360,000 tested, 0.2% active;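 further: 0% = vehicle wells and -100% = peptide control; nearly all actives have a fitted effect of over 45% in size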
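AMA1 (3D7) with his tag at 25 nM final met compounds first, then biotinylated RON2 peptide at 25 nM; detection used donor plus acceptor beads, 10 µg/mL apiece, read by AlphaScreen after 30 min at room temperature.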
Pf growth 96h – Primary qHTS for delayed death inhibitors of the malarial parasite plastid, 96 hour incubation; P. falciparum luciferase reporter growth, 96 h; Potency, µM (top dose mostly 28.7 µM), for inactives: top-dose activity change, negative = inhibition, usual class: inhibitors; 320,000 tested, 6.9% active; AID 504834, 2011
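Cell-based qHTS: luciferase-tagged P. falciparum in erythrocytes (2% hematocrit, 0.05% parasitemia final) incubated with compounds for 96 hours, 37 C, 5% CO2; luciferase detection reagent then added and luminescence measured.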
Pf growth 48h – Primary qHTS for delayed death inhibitors of the malarial parasite plastid, 48 hour incubation; 310,000 tested, 5.9% active; Potency, µM (series often up to 28.7 µM), without a hit: at the top dose activity change, negative = inhibition, usual class: inhibitors; P. falciparum luciferase growth in erythrocytes, 48 h
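Compounds are pin-transferred into medium, infected erythrocytes (2% hematocrit, 0.1% parasitemia final) are added, and plates sit one parasite generation at 37 C in 5% CO2. Detection reagent is then added and luminescence measured.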
* hit, by the source's call; u = inconclusive; x = not tested or not shown; [ ] = another dose, or the depositor's remark. Rows were chosen to be rich in hits. Some 11% of all compounds tested hit in one or more screens of this group. The call rests on the fitted dose curve; in most records, active means well fitted curve in the direction sought with a large enough effect; inconclusive means small, poorly fitted or top-dose-only effect, or another doubt; inactive means no such curve, though single readings can be large; an effect the other way counts as inactive or inconclusive. Unless noted, on the % scale 0 is the no-effect control and ±100 the full control effect; potency means the concentration at half of the fitted maximal effect.

SMILES | HCV inh | AMA1 RON2 block | Pf growth 96h | Pf growth 48h
Cc1ccc2c(c1)C1CN(C)CCC1N2S(=O)(=O)c1ccc(C(C)C)cc1 (stereo not given) | u | -8.1% | 7.38µM* | 4.65µM*
O=C(NCC(=O)N(Cc1cccs1)C(C(=O)NC1CCCCC1)c1ccncc1)c1ccco1 (stereo not given) | 6.6% | 0.0% | 5.86µM* | u
Cc1nc2cc(NS(=O)(=O)c3c(C)c(C)cc(C)c3C)ccc2s1 | 2.82µM* | 16.0% | u | u
Cc1ccc2c(c1)sc1nc(=O)ccn12 | 5.6% | 9.7% | u | 19.1%
O=C(Nc1ccccc1N1CCCC1)c1cc(S(=O)(=O)N2CCOCC2)ccc1Cl | -11.9% | 10.4% | u | -8.2%
COc1ccc(S(=O)(=O)N(C)C)cc1NC(=O)Cc1ccc(S(=O)(=O)N2CCOCC2)s1 | 8.3% | -4.2% | u | u
Cc1ccc(S(=O)(=O)N(C)C)cc1NC(=O)CSc1nc2ccccc2[nH]1 | -4.2% | 2.1% | 9.28µM* | u
CCCCc1ccc(Nc2nc(CCC)cc(=O)[nH]2)cc1 | -19.5% | -18.7% | x | 10.4µM*
COc1ccc(N2CCN(C3CCCN(Cc4cccc(C(C)=O)c4)C3)CC2)cc1 (stereo not given) | -7.4% | -4.4% | u | u
NC(=O)C1CCN(C(=O)c2ccc3c(=O)n(Cc4ccco4)c(SCc4ccc([N+](=O)[O-])cc4)nc3c2)CC1 | 2.0% | 0.0% | u | 11.7µM*
CCCCc1cc(=O)oc2c(C)c(OCC(=O)N3C[C@H]4C[C@@H](C3)c3cccc(=O)n3C4)ccc12 | -3.0% | -3.9% | u | u
CC(=O)Nc1cccc(NC(=O)CS(=O)(=O)c2cn(CC(=O)N(C(C)C)C(C)C)c3ccccc23)c1 | -0.1% | -2.3% | 11.7µM* | u
CCc1cc(C(=O)NCC2CCCO2)sc1C (stereo not given) | 12.4% | -12.5% | 69.7% | 70.0%
O=C(NCC(=O)N(c1cccc(F)c1)C(C(=O)NC1CCCC1)c1ccco1)c1ccco1 (stereo not given) | -8.5% | -11.8% | -21.9% | 0.7%
COc1ccc(/C(C)=N/Nc2nc3ccccc3nc2C)cc1 | 12.6µM* | 19.4% | -19.2% | 31.5%
C/C(=N\NC(=O)c1cccc(N/N=C(\C)c2ccccc2)c1)c1ccccc1 | u | 22.5% | -0.6% | u
COc1ccccc1C(=O)Nc1nc(C)cc(C)n1 | 12.5% | -11.5% | x | x
Clc1ccc2c(N/N=C/c3cccc(Br)c3)ccnc2c1 | u | -1.3% | 0.329µM* | 0.586µM*
Cc1c(C(=O)NC(C)c2ccccc2)c(-c2ccccc2)nn1-c1ccccc1 (stereo not given) | -1.8% | -0.7% | u | 10.4µM*
O=c1cc(-c2ccccc2)nc2nc[nH]n12 | 14.2% | -9.0% | 0.294µM* | x
Cc1ccc(N(C(=O)CNC(=O)c2ccco2)C(C(=O)NC2CCCCC2)c2ccncc2)c(C)c1 (stereo not given) | -7.8% | -2.4% | -5.9% | 11.7µM*
CCCCCC(=O)Nc1ccc(N2CCN(C(=O)CCC)CC2)cc1 | -0.1% | -4.8% | 14.4% | -13.5%
Oc1c(CN2CCOCC2)cc(CN2CCOCC2)c(O)c1CN1CCOCC1 | 5.6% | -0.5% | x | x
CCC(=NCCCN(CC)CC)c1c(O)n(C2CCCCC2)c(=O)[nH]c1=O | -13.9% | 1.9% | -8.4% | -29.5%
Cc1cc(Nc2ccc(Cl)cc2)n(-c2ccccc2)n1 | u | 1.5% | -18.9% | x
COC(=O)CN1C(c2ccc(Cl)cc2)=Nc2ccc(Cl)cc2C1c1ccccc1 (stereo not given) | u | -6.6% | 3.29µM* | 2.62µM*
COc1ccc(-n2c(N3CCN(C)CC3)nc3sc4c(c3c2=O)CCCCC4)cc1 | 12.6µM* | -0.9% | 8.0%[5.75 µM] | -24.3%

Screening data: PubChem BioAssay, National Center for Advancing Translational Sciences (NCATS)
